# Data published in PubChem BioAssay AID1347075 (National Center for Advancing Translational Sciences (NCATS), 2019).
# The whole screen tested about 400,000 compounds, of which about 5,500 (1.4%) were called active. About 9% were inconclusive and are not listed. For the sample, actives were picked, then their nearest neighbours and some compounds at random. Unmarked numbers belong to inactive results. Calls come from the whole dose curve; as a rule, active = well fitted cell-killing curve with a large enough effect; inconclusive = small, poorly fitted or top-dose-only effect, or effect the other way; inactive = flat fitted curve, though single readings scatter.
# Test: qHTS assay for MDR1-selective chemotherapeutics: Primary screen using the parental adenocarcinoma cell KB-3-1; note: nearly all actives have a fitted effect of over 60% in size
# Details: KB-3-1 viability, CellTiter-Glo ATP luminescence, 72 h; series mostly up to 46.1 µM; activity change, negative = cytotoxic: at the top concentration
# In short: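 Luminescent ATP read-out (CellTiter-Glo) measures survival of drug-naive KB-3-1 cells after 72 h compound exposure at 37 °C. Titration series was screened from lowest to highest concentration, with DMSO vehicle plates as background controls.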
# % is set by controls: 0 for no effect and ±100 for the full control effect; potency is the fitted concentration of half-maximal effect.
SMILES,"activity change, negative = cytotoxic",Potency
COc1cccc(C(=O)NCCS(=O)(=O)NCC2CCCO2)c1 (stereo not given),-6.43%,
O=C(NNC(=S)NC(=O)c1cn(-c2ccccc2)nc1-c1ccccc1)c1ccncc1,,8.2 µM (active)
CCN1CCN(c2ncnc3c2cnn3-c2ccc(C)c(C)c2)CC1,-9.73%,
CC(=NNC(=O)c1ccc2nc[nH]c2c1)c1ccc(Br)cc1,-11.4%,
COc1cc2c(cc1OC)CN(C(=O)c1cc(=O)c3ccccc3o1)CC2,,2.91 µM (active)
CC(NC(=O)c1cc2c(=O)n3ccccc3nc2n(C(C)C)c1=N)c1ccccc1 (stereo not given),0.478%,
COc1ccc(CCNC(=O)Nc2ccc3c(c2)c(=O)n(C)n3C)cc1OC,0%,
CC(NC(=O)c1cccc2ccccc12)c1ccc2c(c1)CCCC2 (stereo not given),,10.3 µM (active)
Cn1ccc2cc(S(=O)(=O)N3CCCC(C(=O)NCc4ccccc4F)C3)ccc21 (stereo not given),-9.83%,
CC1Cc2ccccc2N1S(=O)(=O)c1ccc(Cl)nc1 (stereo not given),4.04%,
CCOC(=O)C1=CC[C@@H](c2ccccc2)N(S(=O)(=O)c2ccc(C)cc2)[C@H]1c1cccc(OC)c1,-0.13%,
CCN1/C(=C/c2ccc3ccc(C)cc3[n+]2CC)Sc2ccccc21,,2.59 µM (active)
COc1ccc(-c2nc3c4ccccc4n(CC(=O)Nc4ccc(C(C)=O)cc4)c(=O)n3n2)cc1,11.5%,
CCN1CCC(N(Cc2ccc(F)cc2)C(=O)Nc2cc(C)ccc2C)CC1,-5.29%,
Cc1nn(Cc2ccc(Cl)cc2)c(Cl)c1/C=N/NC(=O)CNc1ccccc1F,-11.9%,
CCOC(=O)c1cccc(NC(=O)CCOc2ccccc2)c1,-5.85%,
Cc1ccccc1-c1cc(C(=O)NCc2cccs2)n(CC2CC(c3cccnc3)=NO2)n1 (stereo not given),,18.4 µM (active)
N#Cc1ccc[n+](CC(=O)c2ccc(F)cc2)c1,11%,
CCOc1ccccc1NC(=S)N1CCN(c2cccc(C)c2C)CC1,-9.07%,
COc1ccc(OC)c(-c2noc(N3CCN(c4cc(Cl)ccc4C)CC3)n2)c1,0.175%,
CCOc1ccc(C(CCc2ccccc2)NC(=O)c2ccc(OC)c(OC)c2)cc1OCC (stereo not given),-6.52%,
CCCC1=Nc2cc(C(=O)NCCN3CCCC3)ccc2Sc2ccccc21,-6.09%,
CNc1cncc(-c2cccc(C(=O)N3CCOCC3)c2)n1,0%,
Cc1ccc2nc(COc3cccc(NC(=O)c4cccc(Cl)c4)c3)cc(=O)n2c1,2.14%,
COCCNC(=O)CSc1nc(-c2ccccc2)[nH]c1-c1ccc(C)cc1,0%,

SMILES,"activity change, negative = cytotoxic",Potency
COc1ccc(-c2nn3c(=O)cc(CN4CCN(C(=O)c5ccc(OC)c(OC)c5)CC4)nc3s2)cc1,-2.16%,
COC(=O)C1(C)NC(c2ccc(C)cc2)C2C(=O)N(c3ccc(F)cc3)C(=O)C21 (stereo not given),-1.4%,
COc1ccc(Nc2cc(C)nc(-n3nc(C)cc3C)n2)cc1,,0.731 µM (active)
O=C(NCc1ccc(F)cc1)c1ccc2nc(N3CCCCC3)sc2c1,16.9%,
Cc1ccc(CNC(=O)CN2CCN(Cc3ccc(Cl)cc3)C2=O)cc1,9.48%,
CCOC(=O)c1c(-c2cccc(C)c2)csc1NC(=O)c1c(-c2ccccc2)noc1C,,5.17 µM (active)
N#CCSc1nc(-c2ccccc2)nc2ccc(F)cc12,-4.14%,
COc1ccc(S(=O)(=O)NCC(c2ccc(N(C)C)cc2)N2CCc3ccccc32)cc1OC (stereo not given),-19.8%,
O=C(Cn1nc(CNc2ccc(Cl)cc2)[n+]2c1CCCCC2)c1ccc(Cl)cc1,,16.4 µM (active)
O=C(c1ccc(Br)cc1)N(Cc1cccs1)c1ccc(F)cc1,1.61%,
COc1cc(OC)c(OC)cc1/C=C/c1nc2ccccc2c(=O)n1-c1ccc(Br)c(C)c1,-8.72%,
COc1ccc(CNC(=O)COCc2cc(-c3cccs3)on2)cc1OC,-12.5%,
CCS(=O)(=O)N1CCc2cc(C(=O)N3CCN(c4ccccc4OC)CC3)ccc21,,14.6 µM (active)
NS(=O)(=O)c1ccc(CNC(=O)c2cnccn2)cc1,3.21%,
CCn1cc2nc(SCc3cccc(F)c3)n(CCc3ccccc3)c(=O)c2n1,-0.543%,
COc1ccc(CC(=O)N2CC(=O)Nc3ccc(Br)cc3C2c2ccc(F)cc2)cc1OC (stereo not given),-1.37%,
CCOC(=O)c1cc2c(=O)n3ccccc3nc2n(CC2CCCO2)c1=NC(=O)c1ccccc1Br (stereo not given),8.06%,
COc1ccc(OC)c(NC(=O)C2CCCN(S(=O)(=O)c3ccc4c(c3)CCCC(=O)N4)C2)c1 (stereo not given),-1.19%,
Cc1ccc2nc(-c3ccco3)c(Cc3cccc(Cl)c3)n2c1,-2.85%,
CCc1ccccc1OCCSc1nc(-c2cccs2)nc2cc(=O)[nH]n12,-16.6%,
Cc1ccc(CN2CCCn3nc(C(=O)NCc4ccccc4Cl)cc3C2=O)cc1,-19.7%,
CCOC(=O)C1=C(CN2CCc3ccccc32)NC(=O)NC1c1ccc(Cl)cc1 (stereo not given),-23.1%,
CCn1c2ccccc2c2cc(NC(=O)COc3ccc(C)cc3C)ccc21,-5.72%,
CCN(CC)CCCNC(=O)c1cc2c(=O)[nH]c3ccc(C)cc3c2s1,-17.6%,
O=C(c1ccc(Cl)cc1)n1nc(-c2cccnc2)nc1NCc1ccc(F)cc1,5.88%,

SMILES,"activity change, negative = cytotoxic",Potency
Cc1ccc(-c2nn(CCC(=O)Nc3ccc(Cl)c(Cl)c3)c(=O)c3ccccc23)cc1,2.54%,
O=C(NC1CCN(C(=S)Nc2ccc(Cl)cc2)CC1)C1CCCCC1,-1.98%,
CCc1nn(-c2cc(Oc3cccc4ccccc34)nc(-c3ccccc3)n2)c(N)c1C#N,,5.8 µM (active)
COc1ccc(CNC(=O)c2cc3c(=O)[nH]c4ccc(C)cc4c3s2)c(OC)c1,5.62%,
COc1ccc(-c2cc(C(F)(F)F)nc(SCC(=O)N(C)Cc3ccccc3)n2)cc1OC,-9.14%,
CCc1ccccc1NC(=O)CSc1nc(C)c(C(=O)Nc2ccccc2)c(-c2ccc(Cl)cc2)c1C#N,9.75%,
COc1ccc(-c2nn(CC(=O)NC3CCCC3)c3c2cnc2ccc(F)cc23)cc1,-23.3%,
CC1(C(=O)Nc2cccnc2)Cc2c(-c3ccccc3)ccnc2O1 (stereo not given),-2.18%,
COc1cc(CNCCSc2nnnn2C)ccc1OCc1c(F)cccc1Cl,,18.4 µM (active)
COC(=O)C1C(=O)NCC1c1ccc(C)cc1 (stereo not given),16.2%,
Cn1c(=O)c2c(nc(Oc3ccc(C#N)cc3)n2Cc2ccc(Cl)cc2Cl)n(C)c1=O,-21.6%,
Cc1cc(=O)oc2cc(OCC3CC(c4ccccc4Cl)=NO3)ccc12 (stereo not given),,1.3 µM (active)
Cn1cc([N+](=O)[O-])c(C(=O)Nc2ccc3c(c2)OCCO3)n1,-20.5%,
Cc1cc(C(=O)CSc2nc(N)cc(=O)[nH]2)c(C)n1-c1cccc(F)c1,,5.8 µM (active)
CCOC(=O)C1=CC[C@@H](c2ccccc2)N(S(=O)(=O)c2ccc(C)cc2)[C@H]1c1ccc(CC)cc1,-1.65%,
Oc1ccc(Br)cc1C1C=C(c2ccc3c(c2)OCO3)NC(c2ccc(Cl)cc2)N1 (stereo not given),-20.8%,
CCN(CC)c1ccc(NC(=O)CN2CCN(CC(=O)Nc3ccc(Cl)cc3)CC2)cc1,-6.2%,
Cc1ccc(NC2=C(c3ccc(C(F)(F)F)cc3)C(=O)c3ccccc32)cc1F,-2.28%,
Cc1ccc(S(=O)(=O)N2CCN(C)CC2)cc1,0.612%,
Cn1nc(C(F)(F)F)c(C(=O)Nc2cccc(C(F)(F)F)c2)c1SCc1ccc(Cl)cc1,,16.4 µM (active)
COc1ccc(CN2CCOC2=O)cc1OC,4.09%,
CC[C@]1(O)C[C@@H]2CN(CCc3c([nH]c4ccccc34)[C@@](C(=O)OC)(c3cc4c(cc3OC)N(C)[C@H]3[C@@](O)(C(=O)OC)[C@H](OC(C)=O)[C@]5(CC)C=CCN6CC[C@]43[C@@H]65)C2)C1,,0.164 µM (active)
CCC(=C/c1sc2ccc3ccccc3c2[n+]1C)/C=C1\Sc2ccc3ccccc3c2N1C,,9.2 µM (active)
Cc1ccc(-c2ccc(CN3C(C(C)C)C(=O)N(Cc4cn(CCC5OCCO5)nn4)CCS3(=O)=O)cc2)cc1 (stereo not given),,18.4 µM (active)
COc1cc(OC)c(NC(=O)c2nc(-c3ccncc3)no2)cc1Cl,-2%,

SMILES,"activity change, negative = cytotoxic",Potency
O=C(NCc1ccc2c(c1)CCN2C(=O)c1ccccc1)c1ccccc1,4.06%,
COc1ccc2sc(-c3ccc(S(C)(=O)=O)cc3)c(C#Cc3cncn3C)c2c1,-2.75%,
COc1ccc(C(C)=O)cc1CSc1nc2nc(C)cc(C)n2n1,-8.05%,
CNc1ccc(-c2nc(-c3ccccc3C)no2)cc1[N+](=O)[O-],-1.62%,
CCOC(=O)/C(=C\c1ccc([N+](=O)[O-])cc1)C(=O)c1cc(C(C)=O)c(Nc2ccccc2)s1,,3.26 µM (active)
CC(=O)Nc1ccc(NC(=O)CSc2nnc3c4cc(Br)ccc4n(C)c3n2)cc1,-6.4%,
CC(OC(=O)CN1C(=O)c2ccccc2C1=O)C(=O)c1ccccc1 (stereo not given),7.26%,
Cc1ccc(Cn2cc(CN3CC(N4CCN(C)CC4)CS3(=O)=O)nn2)cc1 (stereo not given),10.6%,
Cc1ccc(-c2cc(C(=O)N/N=C/C=C/c3ccccc3)n[nH]2)o1,-26.5%,
CCOC(=O)c1cc2cc(C)ccc2[nH]1,10.9%,
Cc1cc(NC(=O)CSc2nc3c(cc2C#N)CCCCC3)no1,,5.8 µM (active)
COc1ccc(/C=C2\N=C3CCCN3C2=O)cc1,5.91%,
Cc1ccc(O)c(/C=N/NC(=O)COc2ccc3c(C)cc(=O)oc3c2)c1,,18.4 µM (active)
CC(Nc1ccc(-c2nc(-c3ccco3)no2)cc1[N+](=O)[O-])c1ccccc1 (stereo not given),-23.5%,
Cc1ccc(F)cc1NC(=O)CCSc1nc(-c2ccco2)cc(C(F)(F)F)n1,20%,
Fc1ccc2[nH]c3c(N4CCSCC4)ncnc3c2c1,,5.17 µM (active)
CCCCn1c(CNC(=O)C23CC4CC(CC(C4)C2)C3)nnc1SCC(=O)Nc1ccc(C)cc1,-2.31%,
COc1ccccc1C1=CC(=O)CCC1,28.5%,
O=C(c1ccco1)N(Cc1cccs1)c1ccc(O)cc1,3.03%,
Cc1ccc(Cl)cc1NC(=O)CSc1nccn1C,-6.62%,
CC(=O)c1ccc(N2CCN(c3nc4c(S(=O)(=O)c5ccccc5)nnn4c4ccc(Cl)cc34)CC2)cc1,1.16%,
Cc1ccc(-c2cnc(C3CC3)o2)cc1S(=O)(=O)Nc1cccc(C)c1C,-2.72%,
COc1ccc(CNC(=O)CSc2nc3ccccc3nc2Cc2ccccc2)cc1,5.2%,
O=C(Nc1nnc(C2CC(=O)N(c3ccc(Cl)cc3)C2)s1)c1ccco1 (stereo not given),13.2%,
Oc1c(C(c2ccc(F)cc2)N2CCN(Cc3ccccc3)CC2)sc2nc(-c3ccco3)nn12 (stereo not given),7.25%,
